This passage reports binding signal results from patent US5652105, “Substrate for detection of mammalian 5-C-DNA methyltransferase” (Health Research, Inc.).

The experiment deals with DNA 5-C-methyltransferase (murine, Friend erythroleukemia cells) (Mus musculus, UniProt P13864 P13864:1-1620). Nature of the experiment: same rate as unmethylated A. The settings on record: protein: extract; tags: 0.3 M NaCl nuclear extract, 100,000 x g supernatant; single approx. 190 kDa species forming covalent complexes; homodimer, no analogous stem-loop; ssDNA; 5mC at 7.
Chain of DNA 5-C-methyltransferase (murine, Friend erythroleukemia cells) (P13864 whole entry, one chain of several): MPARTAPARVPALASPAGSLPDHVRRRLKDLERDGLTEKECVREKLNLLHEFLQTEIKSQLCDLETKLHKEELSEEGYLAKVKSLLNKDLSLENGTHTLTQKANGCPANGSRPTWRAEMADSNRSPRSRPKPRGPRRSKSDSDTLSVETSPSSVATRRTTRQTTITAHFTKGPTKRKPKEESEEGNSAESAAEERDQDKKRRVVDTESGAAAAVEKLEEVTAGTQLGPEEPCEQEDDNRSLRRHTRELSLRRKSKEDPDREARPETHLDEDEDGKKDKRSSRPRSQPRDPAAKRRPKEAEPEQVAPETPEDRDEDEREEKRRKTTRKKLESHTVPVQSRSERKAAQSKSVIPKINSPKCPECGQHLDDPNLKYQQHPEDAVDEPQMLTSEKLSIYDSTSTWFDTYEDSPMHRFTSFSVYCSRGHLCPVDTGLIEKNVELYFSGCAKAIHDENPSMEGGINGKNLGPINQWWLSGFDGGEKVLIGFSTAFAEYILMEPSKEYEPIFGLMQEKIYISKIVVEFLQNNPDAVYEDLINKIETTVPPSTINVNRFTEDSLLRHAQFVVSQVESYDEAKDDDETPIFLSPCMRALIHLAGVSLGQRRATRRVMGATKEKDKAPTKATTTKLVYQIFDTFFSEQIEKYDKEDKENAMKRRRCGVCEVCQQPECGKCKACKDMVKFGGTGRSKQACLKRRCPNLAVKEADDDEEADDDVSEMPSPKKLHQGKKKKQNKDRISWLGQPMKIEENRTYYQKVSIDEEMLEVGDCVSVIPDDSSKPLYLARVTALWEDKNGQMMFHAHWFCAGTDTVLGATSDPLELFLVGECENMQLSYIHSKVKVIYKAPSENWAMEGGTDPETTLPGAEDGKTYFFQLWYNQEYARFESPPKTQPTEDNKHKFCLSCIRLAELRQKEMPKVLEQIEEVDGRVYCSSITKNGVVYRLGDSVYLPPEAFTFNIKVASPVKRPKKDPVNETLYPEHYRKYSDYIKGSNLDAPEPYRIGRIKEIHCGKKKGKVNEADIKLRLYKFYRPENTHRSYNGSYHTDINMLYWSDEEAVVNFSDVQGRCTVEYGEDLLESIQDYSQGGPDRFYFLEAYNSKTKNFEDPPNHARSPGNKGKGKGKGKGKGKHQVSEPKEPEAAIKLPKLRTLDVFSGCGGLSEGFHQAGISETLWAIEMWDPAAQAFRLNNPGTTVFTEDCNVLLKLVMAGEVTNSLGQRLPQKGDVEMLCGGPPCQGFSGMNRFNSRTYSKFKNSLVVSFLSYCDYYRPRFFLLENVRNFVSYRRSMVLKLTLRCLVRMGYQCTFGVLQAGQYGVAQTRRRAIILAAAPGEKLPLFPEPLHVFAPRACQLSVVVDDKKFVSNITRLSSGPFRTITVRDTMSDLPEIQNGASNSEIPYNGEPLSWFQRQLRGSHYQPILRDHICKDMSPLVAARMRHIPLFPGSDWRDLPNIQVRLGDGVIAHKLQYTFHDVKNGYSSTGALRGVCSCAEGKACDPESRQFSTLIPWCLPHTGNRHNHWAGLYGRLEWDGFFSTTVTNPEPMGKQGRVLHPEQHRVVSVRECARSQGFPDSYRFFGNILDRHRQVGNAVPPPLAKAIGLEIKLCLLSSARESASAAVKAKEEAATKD

For ATTGCGCTACTCGGATCCGGCCAT, the binding signal is 1 relative to A.
